Apoferritin bind = qHTS Assay for Identification of Novel General Anesthetics. Ferritin light chain (Equus caballus), P02791. apoferritin/1-aminoanthracene competitive binding, fluorescence. Potency, µM (highest dose often 77.5 µM), without a hit: top-dose activity change, negative = displacement, actives largely listed as inhibitors. 350,000 tested, 0.074% active. AID 485281, 2010; also: % is scaled to controls: 0 for no effect and ±100 for the full control effect; nearly all actives have a fitted effect of over 20% in size
Target sequence (P02791 2-175 limits assumed): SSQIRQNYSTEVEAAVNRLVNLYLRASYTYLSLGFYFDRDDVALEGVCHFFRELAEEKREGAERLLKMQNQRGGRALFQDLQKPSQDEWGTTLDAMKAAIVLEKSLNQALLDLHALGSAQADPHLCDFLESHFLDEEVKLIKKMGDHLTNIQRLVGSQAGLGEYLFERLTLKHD
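Apoferritin-based anesthetic binding model; compound displacement of fluorescent 1-AMA measured as endpoint fluorescence after 10 minutes at room temperature, scaled to free-ligand and complex controls.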
TRb-SRC2 inh = qHTS for Inhibitors of the Interaction of Thyroid Hormone Receptor and Steroid Receptor Coregulator 2. Potency, µM (titrated, usually from 106 µM), inactives show at the highest dose activity change, negative = inhibition, usual class: inhibitors. 280,000 tested, 0.065% active. TRbeta-SRC2 peptide binding, fluorescence polarization; receptor liganded with 1 µM T3;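 also: plate controls were bound peptide for no effect and peptide without receptor for full effect; nearly all actives have a fitted effect of over 50% in size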
Target sequence (P10828 whole entry, looked up): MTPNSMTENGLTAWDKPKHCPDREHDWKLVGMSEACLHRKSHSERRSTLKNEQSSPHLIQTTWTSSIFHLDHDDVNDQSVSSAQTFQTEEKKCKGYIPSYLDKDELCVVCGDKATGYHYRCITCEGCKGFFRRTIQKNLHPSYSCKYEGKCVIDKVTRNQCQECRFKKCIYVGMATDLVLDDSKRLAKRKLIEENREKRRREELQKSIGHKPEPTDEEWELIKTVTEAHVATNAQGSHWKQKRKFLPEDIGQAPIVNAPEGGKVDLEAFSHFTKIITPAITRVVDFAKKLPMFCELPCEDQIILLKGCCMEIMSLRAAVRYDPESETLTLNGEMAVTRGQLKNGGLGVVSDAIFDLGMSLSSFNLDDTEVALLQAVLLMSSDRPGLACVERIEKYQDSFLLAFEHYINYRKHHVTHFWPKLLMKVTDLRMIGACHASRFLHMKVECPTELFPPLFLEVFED
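A fluorescence polarization screen tested compounds at multiple concentrations against complex formation between 0.6 uM TRb ligand-binding domain and 20 nM Texas Red SRC2 peptide, with 1 uM T3 present; readout after 5 hr.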
TR SRC2 fluor cs = Total Fluorescence Counterscreen for Inhibitors of the Interaction of Thyroid Hormone Receptor and Steroid Receptor Coregulator 2; TRb/SRC2 Texas Red total fluorescence interference; Potency, µM (doses to about 106 µM), for the others: at the highest dose fluorescence change, negative = quenching; 280,000 tested, 0.29% active; active = well fitted curve in either direction with a large enough effect; inconclusive = small, poorly fitted or top-dose-only effect; also: % is scaled to controls: 0 for no effect and ±100 for the full control effect
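Flags fluorescent or light-absorbing compounds by total fluorescence, S + 2P, at 555 nm excitation and 632 nm emission. Mixture: 20 nM Texas Red SRC2 peptide, 0.6 uM human TRb LBD, 1 uM T3, 5% DMSO; compound exposure 5 h at ambient temperature.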
GoLoco inh red = qHTS Assay for Inhibitors of RGS12 GoLoco Motif Activity (Red Fluorophore); 230,000 tested, 0.44% active; Guanine nucleotide-binding protein G(i) subunit alpha-1 (Homo sapiens), P63096; AID 880, 2007; Potency, µM (top dose mostly 61.6 µM), inactives show top-dose activity, negative = inhibition, hits mostly inhibitors; Gai1:RGS12 GoLoco peptide FP, rhodamine, 10 min; active = well fitted inhibition curve with a large enough effect, not every such curve was filed as active; inactive = no such curve, though single readings can be large or run the other way; also: % is scaled to controls: 0 for no effect and ±100 for the full control effect; nearly all actives have a fitted effect of over 30% in size
ERG-DNA inh = qHTS for Small Molecule Inhibitors of the ERG Ets/DNA interaction. Transcriptional regulator ERG (Homo sapiens), P11308. fluorescence polarization, His-ERG Ets domain / labelled DNA. Potency, µM (top dose mostly 76.9 µM), for the others: at the top dose FP activity, negative = inhibition, usual class: inhibitors. 370,000 tested, 0.028% active; active = well fitted inhibition curve with a large enough effect in the polarisation, with a control signal flat; inconclusive = small, poorly fitted or top-dose-only effect, or effect the other way, or a change in a side signal; inactive = no such curve, though single readings can be large or run the other way; the % refers to the polarisation;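 also: polarization taken with two DNA probes labelled with fluorescein and Texas red; % of control where 0% means no effect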
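His-tagged ERG Ets domain (1 uM in the protein solution; 300mM KCl, 50mM Tris-HCl, 1mM EDTA, 1mM DTT, pH 7.5) received compound, then a probe mix of 5 nM fluorescein-DNA and 100nM Texas-615-DNA. Fluorescence polarization was read for both dyes.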
The depositor's hits bear a star; ! = not active in a repeat; [ ] = remark or other dose. Compounds with a hit are over-represented: about 0.44% of the library has one in this group of screens. Unless noted, calls follow the shape of the dose curve; as a rule, active = well fitted curve in the direction sought with a large enough effect; inconclusive = small, poorly fitted or top-dose-only effect, or another doubt; inactive = no such curve, though single readings can be large; an effect the other way counts as inactive or inconclusive. Potency is read from the fitted curve at half-maximal effect.

Cc1ccc(CN(Cc2ccco2)C(=O)COc2ccc(Cl)cc2Cl)cc1 was read as Apoferritin bind 123%, TRb-SRC2 inh inconclusive, TR SRC2 fluor cs 0.032µM*[quencher] and ERG-DNA inh -1%.
For CC1=C(C(=O)Nc2ccc(C)cc2Cl)C2(CCCCC2)OC1=O the results were Apoferritin bind 50%, TRb-SRC2 inh -13%, TR SRC2 fluor cs 0.0056µM*[quencher] and ERG-DNA inh 4%.
For O=C(O)C(c1ccc(Cl)cc1)c1ccc(Cl)cc1 the results were TRb-SRC2 inh 0%[201 µM] and TR SRC2 fluor cs -4%[201 µM].
Screening c1ccc2[nH]c(-c3ccnc4ccccc34)nc2c1 returned Apoferritin bind -9%, TRb-SRC2 inh -3%, TR SRC2 fluor cs -4%, GoLoco inh red 25µM*! and ERG-DNA inh 3%.
`O=C(O)CCCNc1cc(N2CCC3(CC2)OCCO3)c2noc3c2c1C(=O)c1ccccc1-3` gave Apoferritin bind inconclusive, TRb-SRC2 inh 22µM*, TR SRC2 fluor cs 45µM*[fluorescent] and GoLoco inh red 126%.
Cc1cc(O)ccc1C1(c2ccc(O)cc2C)OC(=O)c2ccccc21 was read as Apoferritin bind 6%, TRb-SRC2 inh -8%, TR SRC2 fluor cs 1%, GoLoco inh red -2% and ERG-DNA inh -4%.
CCCN(CCC)c1c([N+](=O)[O-])cc(C(F)(F)F)c(N)c1[N+](=O)[O-] was read as TRb-SRC2 inh -2%[201 µM] and TR SRC2 fluor cs -2%[201 µM].
C=CCOc1ccc(C2C(C(=O)c3cccs3)=C(O)C(=O)N2c2nnc(C)s2)cc1 (centres undefined) was read as ERG-DNA inh 10%.
Cc1cc2cc(CNS(=O)(=O)c3ccccc3)ccc2n1C was read as Apoferritin bind -22%, TRb-SRC2 inh 45µM*, TR SRC2 fluor cs 50µM*[fluorescent], GoLoco inh red -16% and ERG-DNA inh 11µM*.
For COC(=O)c1sccc1NC(=S)N1CCC(C(N)=O)CC1 the results were Apoferritin bind -5%, TRb-SRC2 inh -1%, TR SRC2 fluor cs 0%, GoLoco inh red 8% and ERG-DNA inh -2%.
Screening C[N+]1(CC2COC3(CCCCC3)O2)CCCC1 (centres undefined) returned Apoferritin bind 2%, TRb-SRC2 inh 1%, TR SRC2 fluor cs 0%, GoLoco inh red 10µM* and ERG-DNA inh 13%.
Cc1cc(C)c2c(=O)n(CC(=O)N3CCC(N4CCCCC4)CC3)sc2n1 was read as Apoferritin bind -14%, TRb-SRC2 inh 0%, TR SRC2 fluor cs 0%, GoLoco inh red -50% and ERG-DNA inh 8%.
`CCOc1ccc2noc3c2c1C(=O)c1ccccc1-3` gave Apoferritin bind 62%, TRb-SRC2 inh 50µM*, TR SRC2 fluor cs inconclusive, GoLoco inh red -15% and ERG-DNA inh 4%.
For Cc1cc(C)nc(SCC(=O)N/N=C/c2cccn2-c2ccc(O)cc2)n1 the results were Apoferritin bind -17%, TRb-SRC2 inh -2%, TR SRC2 fluor cs -6%, GoLoco inh red 3.2µM* and ERG-DNA inh 3%.
For Cc1cccn2c(=O)c(C(=O)NCCCN3CCCCC3C)c(O)nc12 (centres undefined) the results were Apoferritin bind -6%, TRb-SRC2 inh -1%, TR SRC2 fluor cs 18µM*[quencher] and ERG-DNA inh -1%.
`COc1cc([N+](=O)[O-])c2ncsc2c1` gave Apoferritin bind -12%, TRb-SRC2 inh 3%, TR SRC2 fluor cs 0%, GoLoco inh red 12% and ERG-DNA inh 4%.
Screening CCOc1ccc(CCNC(=O)c2nc(-c3cccc(F)c3)n3c2CCCCC3)cc1OCC returned Apoferritin bind 43%, TRb-SRC2 inh -27%, TR SRC2 fluor cs 63µM*[quencher] and ERG-DNA inh 1%.
Screening CC1=NC(=O)C(N=Nc2cccc(C(=O)O)c2)N1c1ccccc1 (centres undefined) returned Apoferritin bind -14%, TRb-SRC2 inh 2%, TR SRC2 fluor cs -7%, GoLoco inh red 20µM* and ERG-DNA inh 1%.
For O=C(CCCOc1ccc(Cl)cc1Cl)N/N=C/c1ccccc1 the results were Apoferritin bind -14%, TRb-SRC2 inh 6%, TR SRC2 fluor cs -5%, GoLoco inh red -12% and ERG-DNA inh -4%.
For NS(=O)(=O)c1nn2cc(-c3ccccc3)nc2s1 the results were Apoferritin bind -1%, TRb-SRC2 inh 0% and TR SRC2 fluor cs 2%.
Screening CCOc1cc(C)cc2oc(=O)cc(-c3ccccc3)c12 returned Apoferritin bind inconclusive, TRb-SRC2 inh 0%, TR SRC2 fluor cs 0% and GoLoco inh red 6%.
For c1ccc(-c2ccc(OCCN3CCCC3)cc2)cc1 the results were Apoferritin bind -9%, TRb-SRC2 inh 2% and TR SRC2 fluor cs -25%.
CS/C(=N\O)C(=O)N(C)C was read as TRb-SRC2 inh 2%[201 µM] and TR SRC2 fluor cs 0%[201 µM].
`COc1cccc2c1C(=O)c1c(O)c3c(c(O)c1C2=O)C[C@](O)(C(=O)CO)C[C@H]3O[C@@H]1C[C@H](N)[C@H](O)[C@H](C)O1` gave Apoferritin bind 1%[29.3 µM], TRb-SRC2 inh 14µM*, TR SRC2 fluor cs 16µM*[fluorescent] and GoLoco inh red 2.2µM*.
For COC(=O)c1ccc(C23CC2(C(NP(=O)(c2ccccc2)c2ccccc2)c2ccccc2)C3)cc1 (centres undefined) the results were Apoferritin bind inconclusive, TRb-SRC2 inh 3%, TR SRC2 fluor cs -9% and GoLoco inh red 1.4µM*.
For Oc1ccc(NCc2ccc(OCc3ccccc3)cc2)cc1 the results were Apoferritin bind inconclusive, TRb-SRC2 inh 0%[11.2 µM], TR SRC2 fluor cs -13%[11.2 µM] and ERG-DNA inh inconclusive.
`CCn1c(C)nc2cc(C(=O)NNC(=S)Nc3ccc(Cl)cc3Cl)ccc21` gave Apoferritin bind -1%, TRb-SRC2 inh -21%[53 µM], TR SRC2 fluor cs 8.9µM*[quencher], GoLoco inh red 62% and ERG-DNA inh 6%.
CCOc1cccc(CNc2ccc(O)cc2)c1OCc1ccc(Cl)cc1 was read as Apoferritin bind inconclusive, TRb-SRC2 inh 35µM*, TR SRC2 fluor cs inconclusive, GoLoco inh red -22% and ERG-DNA inh inconclusive.
`CCc1cccc(NC(=O)Cn2c3[n+](c4ccc(C(F)(F)F)cc42)CCCCC3)c1` gave Apoferritin bind -13%, TRb-SRC2 inh 3%, TR SRC2 fluor cs -2%, GoLoco inh red 14µM* and ERG-DNA inh -6%.

Compound activity from PubChem.
